Bioassay records (PubChem)
Giardia kill – Giardia lamblia killing; actives 0.15% (n = 340,000); activity change, % at 7.66 µM, hits read low; AID 540267; Giardia lamblia trophozoite viability; in the data active = activity change below about -80%; inconclusive = between about -30% and that limit;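 also: parasites exposed to compound for two days anaerobically before the ATP read; % is scaled to controls: 0 for no effect and ±100 for the full control effect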
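Giardia trophozoites, 100 cells per well, were exposed to compounds for 48 hrs at 37 deg C under anaerobic conditions; viability was then read as ATP content by bioluminescence after 15-30 min at room temperature.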
ERG-DNA inh – ERG Ets/DNA interaction inhibition; actives 0.028% (n = 370,000); Potency, µM (highest dose often 76.9 µM), inactives show at the highest dose FP activity, negative = inhibition, most hits filed as inhibitors; P11308; AID 624246; fluorescence polarization, His-ERG Ets domain / labelled DNA; active = well fitted inhibition curve with a large enough effect in the polarisation, with a control signal flat; inconclusive = small, poorly fitted or top-dose-only effect, or effect the other way, or a change in a side signal; inactive = no such curve, though single readings can be large or run the other way; the % refers to the polarisation;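 also: polarization taken with two DNA probes labelled with fluorescein and Texas red; potency is read from the fitted curve at half-maximal effect; % of control where 0% means no effect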
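His-tagged ERG Ets domain (1 uM in the protein solution; 300mM KCl, 50mM Tris-HCl, 1mM EDTA, 1mM DTT, pH 7.5) received compound, then a probe mix of 5 nM fluorescein-DNA and 100nM Texas-615-DNA. Fluorescence polarization was read for both dyes.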
a7 integrin act – activates integrin-mediated alleviation for muscular dystrophy; alpha7betagal myoblasts, beta-gal FDG fluorescence, 48 h; Potency, µM (titrated, usually from 38.3 µM), for inactives: top-dose activation, hits mostly activators; actives 0.064% (n = 350,000);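 also: potency is read from the fitted curve at half-maximal effect; 100% = response of the positive control SU9516; nearly all actives have a fitted effect of over 60% in size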
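Alpha7betagal+/- myoblasts (passage 13) were plated 16-24 hr, then exposed to compounds (1:260 dilution of DMSO stock) for 48 hours at 37C. After MPER lysis, β-galactosidase reporter activity was read as FDG fluorescence (ex 480/em 540) after 30 minutes.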
RORgamma inh – inhibitors of mouse ROR gamma transcriptional activity; actives 5.4% (n = 310,000); Potency, µM (series often up to 53.6 µM), inactives show at the top dose activity change, negative = inhibition, hits mostly inhibitors; Drosophila S2 Gal4-RORgamma UAS-luciferase reporter, 20 h; P51450; also: potency is read from the fitted curve at half-maximal effect; % is scaled to controls: 0 for no effect and ±100 for the full control effect; nearly all actives have a fitted effect of over 60% in size
Target sequence (P51450 whole entry, looked up, the tested form may be a part): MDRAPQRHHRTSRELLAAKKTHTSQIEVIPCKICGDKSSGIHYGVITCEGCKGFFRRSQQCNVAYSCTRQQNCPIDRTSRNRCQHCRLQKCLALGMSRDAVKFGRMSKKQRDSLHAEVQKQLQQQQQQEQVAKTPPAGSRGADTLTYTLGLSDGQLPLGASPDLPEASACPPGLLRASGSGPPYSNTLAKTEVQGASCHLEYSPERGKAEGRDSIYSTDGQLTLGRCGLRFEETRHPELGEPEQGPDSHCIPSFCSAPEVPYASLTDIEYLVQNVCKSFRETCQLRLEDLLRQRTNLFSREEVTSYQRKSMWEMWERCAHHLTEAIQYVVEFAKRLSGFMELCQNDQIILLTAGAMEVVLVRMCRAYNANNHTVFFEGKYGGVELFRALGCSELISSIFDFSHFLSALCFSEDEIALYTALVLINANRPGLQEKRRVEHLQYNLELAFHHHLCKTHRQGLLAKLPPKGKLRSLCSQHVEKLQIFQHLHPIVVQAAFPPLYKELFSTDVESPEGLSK
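Drosophila S2 cells stably expressing Gal4-DBD/mouse RORγ fusion under metallothionein promoter plus UAS-luciferase; compound 1 h, then 700 uM CuSO4 induction for 20 h at ambient temperature; inhibition read as reduced luminescence.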
VP16 counter – Gal4-VP16 reporter inhibition counter-screen; AID 2546; Drosophila S2 Gal4-VP16 UAS-luciferase, luminescence, 20 h; actives 3.5% (n = 310,000); Potency, µM (top dose mostly 53.6 µM), without a hit: at the top dose activity, negative = inhibition, actives largely listed as inhibitors;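 also: Gal4-VP16 expression switched on by copper sulfate through the metallothionein promoter; potency is read from the fitted curve at half-maximal effect; % is scaled to controls: 0 for no effect and ±100 for the full control effect; nearly all actives have a fitted effect of over 50% in size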
Starred values were filed as active, the others as inactive; ? = inconclusive; . = no result shown; [ ] = remark or other dose. Shown is part of a subset that was picked to be rich in hits. Unless noted, calls follow the shape of the dose curve; as a rule, active = well fitted curve in the direction sought with a large enough effect; inconclusive = small, poorly fitted or top-dose-only effect, or another doubt; inactive = no such curve, though single readings can be large; an effect the other way counts as inactive or inconclusive.

SMILES	Giardia kill	ERG-DNA inh	a7 integrin act	RORgamma inh	VP16 counter
COc1ccc(CNC(=O)COC(=O)CCC2CCCCC2)cc1	-26	3%	4%	-28%	-4%
CN(C)c1ccc(C(CNC(=O)c2ccc(C(C)(C)C)cc2)N2CCCC2)cc1 (centres undefined)	.	1%	.	.	.
COc1ccccc1/C=N/NC(=O)c1ccc(Br)cc1	-10	-11%	0%	13µM*	-9%
c1ccc2scnc2c1	-28	1%	.	3%	-4%
CC(=O)Nc1cccc(S(C)(=O)=O)c1	7	20µM*	4%	-4%	-15%
Cc1cc(NC(=O)CCC(=O)N(Cc2cccnc2)C(C(=O)NC(C)(C)C)c2ccccc2Cl)no1 (centres undefined)	10	6%	4µM*	15%	0%
CC(C)=CCCC(C)CN1CCC(n2nccc2NC(=O)C2CCCC2)CC1 (centres undefined)	2	-3%	-5%	-33%	1%
CCOc1ccc(CSCCNC(=S)Nc2ccc(OC)cc2)cc1	0	0%	-51%	2µM*	7.1µM*
O=[N+]([O-])c1ccc(/C=N/Nc2nc(N3CCOCC3)nc(N3CCOCC3)n2)cc1	.	.	.	-8%	-9%
Cc1ccc2sc(-c3ccc(NC(=O)CCN4C(=O)c5ccccc5C4=O)cc3)nc2c1	.	.	.	1.1µM*	?
CC(C)C[C@H](NC(=O)[C@H](CC(C)C)NC(=O)[C@@H](Cc1c[nH]c2ccccc12)NC(=O)[C@H](Cc1ccccc1)NC(=O)[C@@H](Cc1c[nH]c2ccccc12)NC(=O)[C@H](CCC(N)=O)NC(=O)[C@H](CCC(N)=O)NC(=O)[C@@H]1CCCN1C(=O)[C@H](CCCCN)NC(=O)[C@@H]1CCCN1C(=O)[C@@H](CCCNC(=N)N)NC(=O)[C@@H]1CCCN1C(=O)CNC(=O)[C@H](CC(C)C)NC(=O)[C@H](CC(C)C)NC(=O)[C@H](Cc1ccc(O)cc1)NC(=O)CNC(=O)[C@H](C)NC(=O)[C@H](CO)NC(=O)[C@H](CC(N)=O)NC(=O)[C@H](CC(C)C)NC(=O)[C@@H](NC(=O)[C@H](Cc1c[nH]c2ccccc12)NC(=O)CN)[C@@H](C)O)C(N)=O	.	.	.	9%	-9%
COc1cc2[nH]c(=S)nc(NCc3ccc(C)cc3)c2cc1OC	20	5%	-1%	6.3µM*	18µM*
C=CCNC(=S)N/N=C/c1ccc(C)cc1C	17	0%	-24%	0.45µM*	?
Cc1nc(C(=O)NNC(=O)c2cccc(Cl)c2)c(C(F)(F)F)o1	-8	-2%	-17%	8.9µM*	-75%
Cc1[nH]n(-c2ccccc2)c(=O)c1/C=N/NC(=O)COc1ccccc1[N+](=O)[O-]	-2	-3%	-29%	0.45µM*	0.63µM*
O=C(Cn1cncn1)N/N=C/c1ccccc1O	-10	38%	-25%	8.9µM*	?
CNC(=S)N/N=C(\C)c1cccc([N+](=O)[O-])c1	-8	-3%	-17%	3.5µM*	4.5µM*
CCN(CC)C(=O)C1=C(C)N(Cc2ccc(OC)cc2)C(=O)C(CC(=O)NC2CC2)C1 (centres undefined)	.	.	13%	.	.
Cc1ccc(-c2cc(C(=O)N3CCOCC3)no2)cc1	?	-1%	12%	7.9µM*	14µM*
COc1cccc(N2CCN(C(=O)c3ccc(Cn4c(=O)[nH]c5cc(OC)c(OC)cc5c4=O)cc3)CC2)c1	.	0%	.	.	.
C/C(=N/Nc1nc(C)cc(C)n1)c1ccc(Br)cc1	7	4%	1%	7.9µM*	7.9µM*
Cc1ccc(C(=O)c2cn(CC(=O)Nc3ccc(C)cc3Cl)c3nc(C)ccc3c2=O)cc1	.	4%	.	.	.
Cc1ccc(C(c2cc(Cl)c3cccnc3c2O)N2CCN(C)CC2)cc1 (centres undefined)	-25	4%	-34%	1.3µM*	0.71µM*
NC(=O)N=Nc1c(O)n(Cc2ccccc2)c2ccc(Br)cc12	3	5%	19%	?	-7%
CCOC(=O)CCN1C(=O)[C@H]2[C@H]3[C@H](O)[C@H](O)C/C(=N/NC(=O)OCc4ccccc4)[C@@H]3CC[C@@H]2C1=O	.	.	.	17%[10 µM]	-6%[10 µM]
O=C(c1ccc(Oc2ccc([N+](=O)[O-])cc2)cc1)N1CCCCCC1	25	0%	-24%	.	.
O=C(Cn1c2ncccc2c(=O)n1-c1ccccc1)NCc1ccccc1Cl	.	-6%	.	.	.
Cc1ccsc1/C=N/NC(=S)NCCc1ccccc1	-2	-2%	12%	1µM*	6.3µM*
COc1cccc(OC)c1/C(O)=C(\C#N)c1nc2ccccc2[nH]1	35	.	-38%	3%	-8%
c1ccc(-c2nc3ccccn3c2NC2CCCC2)nc1	7	12%	-29%	7%	0%
